Rpn11 inh – blocks the human proteasome subunit Rpn11; 0.59% of 360,000 active; O00487; inhibition, % at 20 µM; AID 588493; human 26S proteasome, Ub4-pepOG fluorescence polarization; 20S core pre-blocked with epoxomicin;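 active = inhibition at 20 µM, scaled to each plate's controls, above about 33%, limit read from the data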
Myeloid diff MLP – promotes myeloid progenitor differentiation; ER-HoxA9 myeloid progenitors, lysozyme-GFP differentiation, flow cytometry; calls only at 10 µM; 1% of 360,000 active; AID 624256;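 active = normalized GFP-positive differentiation at or above the plate's own cutoff, the solvent-only control mean plus 3 SD; inconclusive = no clear call, values can overlap the other calls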;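 also: cells exposed to compound for four days before flow analysis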
TPT1 inhibitor – C. albicans TPT1 enzyme inhibition. AID 1962. recombinant caTPT1, FP RNA substrate dephosphorylation. 0.81% of 300,000 active. inhibition, % at 5 µM;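 active = inhibition above the mean of all tested compounds plus 3 SD, set per screening campaign, cut at about 24% in these data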
HNF4A DNA FP – change in binding of human HNF4 alpha to DNA; HNF4a-FITC DNA binding, fluorescence polarization, 1 h; activity change, % at 10 µM; 0.3% of 360,000 active; in the data active = activity change above about 30%, passing the limit was not always enough
Rpn11 confirm – Rpn11 inhibition confirmation, single concentration; 29% of 1,900 active; inhibition, % at 20 µM; purified human 26S proteasome, Ub4-pepOG fluorescence polarization; proteasome pretreated with epoxomicin; shares compounds with Rpn11 inh
MMP-2 inh – blocks human MMP-2, flagging nonselective RPN11 hits; inhibition, % at 20 µM; AID 602330; shares compounds with Rpn11 inh; 4% of 1,900 active; recombinant MMP-2, FRET peptide cleavage fluorescence;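 also: human MMP-2 activated beforehand with APMA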
Thrombin FP – blocks bovine thrombin, flagging nonselective RPN11 hits | shares compounds with Rpn11 inh | bovine thrombin cleavage of Ub4-pepOG, fluorescence polarization | inhibition, % at 20 µM | 13% of 1,900 active;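 active = mean inhibition at least 40% at 20 µM, or signal 3 deviations below plate average, so some actives read negative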
Target sequence (P00735 whole entry, looked up): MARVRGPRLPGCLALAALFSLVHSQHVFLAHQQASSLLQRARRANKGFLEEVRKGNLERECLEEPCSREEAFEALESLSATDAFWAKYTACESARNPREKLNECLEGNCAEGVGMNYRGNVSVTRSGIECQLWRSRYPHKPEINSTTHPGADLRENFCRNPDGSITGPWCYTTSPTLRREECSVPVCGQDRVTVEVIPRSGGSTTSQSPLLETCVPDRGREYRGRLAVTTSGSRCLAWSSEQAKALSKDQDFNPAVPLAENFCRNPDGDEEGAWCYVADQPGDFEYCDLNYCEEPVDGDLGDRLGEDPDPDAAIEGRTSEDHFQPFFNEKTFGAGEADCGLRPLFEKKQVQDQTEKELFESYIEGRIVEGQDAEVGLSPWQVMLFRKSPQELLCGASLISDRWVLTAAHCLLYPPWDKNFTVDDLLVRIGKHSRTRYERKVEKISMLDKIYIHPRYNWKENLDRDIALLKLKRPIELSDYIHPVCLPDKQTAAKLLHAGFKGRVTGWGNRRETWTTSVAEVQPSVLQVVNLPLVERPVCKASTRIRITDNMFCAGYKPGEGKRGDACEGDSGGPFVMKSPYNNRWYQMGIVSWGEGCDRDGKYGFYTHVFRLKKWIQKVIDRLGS
Large screens that a line does not name were inactive (follow-up assays come after a bar, where shown). Rows were chosen to be rich in hits. Some 2.1% of all compounds tested hit in one or more screens of this group. Rule as the data show it, unless noted: active = inhibition above about 40%; inactive = the rest.

CC(C)c1ccc(NNC(=O)C2CCC2)cc1	none
Cc1ccc(C(=O)Nc2ccc(C(=O)N/N=C/c3cccnc3)cc2)cc1	Rpn11 inh 57.0 | Rpn11 confirm 48.9 | MMP-2 inh inactive | Thrombin FP inactive
COc1cc(-c2noc(CCC(=O)Nc3cccnc3)n2)cc(OC)c1OC	Rpn11 inh 36 | Rpn11 confirm inactive | MMP-2 inh inactive | Thrombin FP inactive
CCOC(=O)C1=C(C)N=c2s/c(=C\c3cc(OC)c(OC)c(OC)c3)c(=O)n2C1/C=C/c1ccccc1 (stereo not given)	none
CN(CC(=O)Nc1ccc(F)cc1)C(=O)COC(=O)CN1C(=O)NC2(CCCC2)C1=O	none
CCN(CC)c1ccc(/C=C2\C(=O)N(c3nnc(C)c(=O)[nH]3)N=C2C)cc1	Rpn11 inh 44, TPT1 inhibitor 43 | Rpn11 confirm 49 | MMP-2 inh inactive | Thrombin FP inactive
COc1cc(/C=C2\SC(=S)N(c3cccnc3)C2=O)ccc1O	none (not shown: Rpn11 inh)
CN1CCCC1CCNc1ccc2c(=O)c3ccccc3oc2c1 (stereo not given)	none
Cc1cc(C)n2nc(Sc3ncccc3[N+](=O)[O-])nc2n1	Rpn11 inh 42.6 | Rpn11 confirm inactive | MMP-2 inh inactive | Thrombin FP inactive
Cc1ccc(SCCc2cc[n+](CC(=O)c3ccccc3)cc2)cc1	Rpn11 inh 38 | Rpn11 confirm inactive | MMP-2 inh inactive | Thrombin FP inactive
O=C(Nc1ccc(N2CCCC2)cc1)c1cc2ccccc2o1	Rpn11 inh 69 | Rpn11 confirm inactive | MMP-2 inh inactive | Thrombin FP inactive
CCc1ccc(/C=C2/SC(=S)N(CCC(=O)Nc3ccc(C(=O)O)cc3)C2=O)cc1	Rpn11 inh 114 | Rpn11 confirm 43 | MMP-2 inh inactive | Thrombin FP inactive
COC1=C/C(=C/c2c(N)n3nc(CC(=O)N4CCCCC4)sc3nc2=O)C=CC1=O	Rpn11 inh 51.4, Myeloid diff MLP inconclusive | Rpn11 confirm inactive | MMP-2 inh inactive | Thrombin FP 52.2
CC(C)Nc1nc(Oc2ccc(=O)n(-c3ccccc3)n2)nc(N(C)C)n1	Rpn11 inh 44 | Rpn11 confirm inactive | MMP-2 inh inactive | Thrombin FP inactive
CC(=O)Nc1ccc(S(=O)(=O)NCCC(=O)NCCOc2ccccc2)cc1	none (no result: TPT1 inhibitor)
CCOC(=O)Cn1c(=NC(=O)c2ccc([N+](=O)[O-])s2)sc2ccccc21	Rpn11 inh 44 | Rpn11 confirm inactive | MMP-2 inh inactive | Thrombin FP inactive
CN(CC(=O)Nc1ccc(F)cc1)C(=O)c1cc(-c2ccco2)nc2ccccc12	none
CC(C)S(=O)(=O)c1csc(C(=O)Nc2ccc(F)cc2)c1N	none
CCN1CCN(Cc2ccc(NC(=O)c3ccc(C)c(NC(=O)c4cccc(-c5cn[nH]c(=O)c5)c4)c3)cc2C(F)(F)F)CC1	none
CCCCCCCCCCCCCCCC(O)C[N+](C)(C)CCO (stereo not given)	Rpn11 inh 62, Myeloid diff MLP inconclusive (no result: TPT1 inhibitor) | Rpn11 confirm 77 | MMP-2 inh inactive | Thrombin FP inactive
CCCCNC(=O)COC(=O)c1c2c(nc3ccccc13)CCC2	none
COc1ccc(Cc2c(-c3ccc(Cl)cc3)nc3c(C)cc(Br)cn23)c(C)c1	Rpn11 inh 44 (no result: TPT1 inhibitor) | Rpn11 confirm inactive | MMP-2 inh inactive | Thrombin FP inactive
Cc1ccc(O)c(C(=O)c2cc(C#N)c(=O)n(Cc3ccccc3)c2)c1	Rpn11 inh 39.8 | Rpn11 confirm inactive | MMP-2 inh inactive | Thrombin FP inactive
C=CCNc1nc2ccccc2nc1NS(=O)(=O)c1cccs1	none
CCCS(=O)(=O)NC(=O)C1(C)CCCN(C(=O)c2cc(F)ccc2C)C1 (stereo not given)	none (no result: TPT1 inhibitor)
NNC(=O)c1cc2c(ccc3ccccc32)o1	none
CC(C1SC(=S)NC1=O)C1SC(=S)NC1=O (stereo not given)	Rpn11 inh 53 (no result: TPT1 inhibitor) | Rpn11 confirm 42 | MMP-2 inh inactive | Thrombin FP inactive
NC1=NC(=O)/C(=C/c2ccc(-c3ccc(S(N)(=O)=O)cc3)o2)S1	Rpn11 inh 78 | Rpn11 confirm 89 | MMP-2 inh 46 | Thrombin FP 42
CC1(C)CC(=O)C(CO)=C(c2cccc3ccccc23)C1=O	none (no result: TPT1 inhibitor)
Cc1ccc(S(=O)(=O)N/N=C/c2ccc(O)cc2O)cc1[N+](=O)[O-]	none
COc1cccc(/C=N/NC(=O)c2cccc3ccccc23)c1OC	Rpn11 inh 32 | Rpn11 confirm inactive | MMP-2 inh inactive | Thrombin FP inactive
CC1CC(C)CN(C(=O)c2ccc(S(=O)(=O)N3CC(C)CC(C)C3)cc2)C1 (stereo not given)	none
COc1cccc(C(=O)Nc2cc(C(=O)NCCc3ccccc3)ccc2Cl)c1	none
C#CCn1c(=NC(=O)c2cccs2)sc2cccc(OC)c21	Rpn11 inh 68 | Rpn11 confirm 50 | MMP-2 inh inactive | Thrombin FP inactive
CN1CCN(C(=O)C2=C[C@@H](C3CCCCC3)C[C@@H](OCCCCO)O2)CC1	none
Cc1ccc2[nH]cc(/C=C/c3cc[n+](C)cc3)c2c1	Myeloid diff MLP inconclusive (not shown: Rpn11 inh, TPT1 inhibitor)
Cc1ccc(/C(O)=C/c2nc3cc(C)ccc3oc2=O)cc1	none
C[C@@H](NC(=O)c1ncn2c1c(=O)[nH]c1ccc(Br)cc12)c1ccccc1	Rpn11 inh active (no result: TPT1 inhibitor) | Rpn11 confirm inactive | MMP-2 inh inactive | Thrombin FP inactive
Cc1nnc(SCc2nc3ccccc3s2)n1-c1ccccc1	none
Cc1cccc(OCC(=O)NNC(=O)c2cc(S(=O)(=O)N(C)C)ccc2N2CCCC2)c1	Rpn11 inh 42 (no result: TPT1 inhibitor) | Rpn11 confirm inactive | MMP-2 inh inactive | Thrombin FP inactive
C=C(C)CSc1nc2sc3c(c2c(=O)n1C1CCCCC1)CCN(C)C3	Rpn11 inh 59.5 | Rpn11 confirm inactive | MMP-2 inh inactive | Thrombin FP inactive
COc1cc(/C=C2\SC(=S)N(CCC(=O)Nc3ccc(O)cc3)C2=O)cc(OC)c1OC	none
Cc1ccc(C2CC(c3cccs3)=NN2C(=O)CCl)cc1 (stereo not given)	Rpn11 inh 46 | Rpn11 confirm inactive | MMP-2 inh inactive | Thrombin FP inactive
COc1cc(/C=C(\CCC(=O)O)c2nc3ccccc3s2)ccc1OCC(=O)Nc1c(Cl)cccc1Cl	Rpn11 inh 73 (no result: TPT1 inhibitor) | Rpn11 confirm inactive | MMP-2 inh inactive | Thrombin FP inactive
N#C/C(=C\c1ccc(O)c([N+](=O)[O-])c1)c1nc2ccccc2s1	Rpn11 inh 45 (no result: TPT1 inhibitor) | Rpn11 confirm 42 | MMP-2 inh 72 | Thrombin FP inactive
CCc1cccc(NC(=O)CCCn2nc(C)c3c(C)n(-c4ccccc4)nc3c2=O)c1	none
CCOc1ccccc1Nc1cc(C)c2cccc(C)c2n1	none
COc1ccccc1NS(=O)(=O)c1cc(N=N/C(C(=O)Nc2ccc(Cl)cc2)=C(/C)O)ccc1C	Rpn11 inh 42 (no result: TPT1 inhibitor) | Rpn11 confirm inactive | MMP-2 inh inactive | Thrombin FP inactive

From PubChem
